# Test results reported in PubChem BioAssay AID893 (National Center for Advancing Translational Sciences (NCATS), 2007).
# Values joined by “and” are separate entries in the source; they are usually repeats but may differ in a detail not shown here. Identical values can stand only once. Among all 75,000 compounds or so, about 5,700 (7.6%) were called active. Inconclusive results (about 7%) are left out. Only a selection was taken, and actives are over-represented in it overall. A number with no mark means an inactive call. Calls come from the whole dose curve; as a rule, active = well fitted inhibition curve with a large enough effect; inconclusive = small, poorly fitted or top-dose-only effect; inactive = no such curve, though single readings can be large or run the other way.
# Target: 3-hydroxyacyl-CoA dehydrogenase type-2 (Homo sapiens) (UniProt Q99714)
# Experiment: qHTS Assay for Inhibitors of HSD17B4, hydroxysteroid (17-beta) dehydrogenase 4;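 note: the protocol describes HADH2 (HSD17B10) and not the HSD17B4 of the title; nearly all actives have a fitted effect of over 70% in size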
# Details: recombinant HSD17B10, NADH fluorescence kinetic; series mostly up to 57.1 µM; activity change, negative = inhibition: at the top concentration
# In short: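 Enzyme plus compound, 15 min room temperature; substrate mix added (NAD+ 1 mM, beta-hydroxybutyryl-CoA 90 uM final); plates read kinetically for NADH fluorescence. HADH2 was His-tagged, E. coli-derived, 20 nM.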
# % is set by controls: 0 for no effect and ±100 for the full control effect; potency is the fitted concentration of half-maximal effect.
Structure (SMILES),"activity change, negative = inhibition",Potency
O=C(C1CCCO1)N1CCC(c2nc3ccccc3[nH]2)CC1 (stereo not given),-27%,–
Cc1cc(=O)[nH]c(SCc2cc(Cl)ccc2OC(F)F)n1,-11.7%,–
CCOC(=O)C1=C(O)CSC1=Nc1cccc(Cl)c1,5.61%,–
CCOc1nc(-c2ccc(OC)cc2)ccc1-c1noc(-c2cc(OC)c(OC)c(OC)c2)n1,–,3.16 µM (active)
COc1cccc(OCCOc2cccc(/C=N/n3cnnc3)c2)c1,-0.34%,–
COc1ccc2c3c(c(=O)oc2c1OCC(=O)C(C)(C)C)CCCC3,–,25.1 µM (active)
COCCCNC(=O)c1ccc2c(c1)ncn2-c1ccccc1OC,-20.2%,–
CCOC(=O)N1CCC(NC(=O)c2ccc3nc(N4CCOCC4)sc3c2)CC1,-10.9%,–
CC[C@@H]1Cc2cc(O)ccc2C2=C1c1ccc(O)cc1C[C@H]2CC,–,25.1 µM (active)
O=C(COC(=O)C12CC3CC(CC(C3)C1)C2)NCc1ccco1,-13.9%,–
CC(=O)N(CC1CCCO1)C1(C(=O)NC2CCCC2)CCCCC1 (stereo not given),11.9%,–
C=C(C)Cn1c(N2CCN(CC)CC2)nc2c1c(=O)[nH]c(=O)n2C,1.14%,–
CCOC(=O)c1cccc(NC(=O)CN(c2ccc(C)cc2)S(=O)(=O)c2c(C)noc2C)c1,5.58%,–
COc1cccc(NC(=O)Nc2nnc(N3CCCCC3C)s2)c1 (stereo not given),3.2%,–
COC(=O)CCNc1ccc2c(c1)OCCO2,-2.43%,–
COc1ccc(S(=O)(=O)N2CCC(C(=O)N3CCOCC3)CC2)cc1OC,7.24%,–
CC(C)[C@H](CO)Nc1nc(Nc2cc(N)cc(Cl)c2)c2ncn(C(C)C)c2n1,-27.3%,–
CC1CCCC(N2CCN(C(=O)c3ccc(F)cc3)CC2)C1 (stereo not given),1.55%,–
CCOc1ccc2nc(NC(=O)CSc3nc4c(c(=O)n(C)c(=O)n4C)n3CC)sc2c1,-2.72%,–
Cc1ccc(S(=O)(=O)N2CCC(C(=O)OCC(=O)N3CC(=O)Nc4ccccc43)CC2)cc1,9.91%,–
Cc1ccc2nc(NC3=NCN(CCc4ccccc4)CN3)nc(C)c2c1,3.14%,–
C=CCOC(=O)c1ccccc1C(=O)OCC=C,1.8%,–
CC(=O)N1[C@H](C)C=C[C@]1(Cc1ccccc1)C(=O)NCc1ccccn1,-2.62%,–
CC1CCN(c2nc3c(c(=O)[nH]c(=O)n3C)n2CCCc2ccccc2)CC1,8.8%,–
C=CCn1c(SCc2cc(C(=O)OC)c(C)o2)nnc1-c1ccncc1,-12.7%,–
Oc1ccc(O)c2c(O)cccc12,–,12.6 µM (active)
COC(=O)c1ccc(C23CC4(C2)[C@H](CN(Cc2cccnc2)[C@@H]4c2ccccc2)C3c2ccc(Cl)nc2)cc1 (stereo not given in full),15%,–

Structure (SMILES),"activity change, negative = inhibition",Potency
CCCCNc1nc(C)nc2c1nc(-c1ccccc1)n2CCCCN(CC)CC,–,25.1 µM (active)
C[C@@H](Nc1nc(-c2ccccc2)nc2c1oc1ccccc12)C(=O)O,-5.05%,–
CCOc1cccc(C(=O)Nc2cccnc2)c1,8.63%,–
COc1ccc(C(=O)N(Cc2ccc(N(C)C)cc2)C2CCS(=O)(=O)C2)cc1 (stereo not given),-23.7%,–
C[N+]1(CCN=C=NC2CCCCC2)CCOCC1,-0.294% [at 11.4 µM],–
COC(=O)C1=C(C)N(Cc2ccccc2)C2=C3C(=O)N(c4ccccc4)C(=O)C3[C@@](O)(C(=O)OC)C(=O)N2C1c1ccccc1 (stereo not given in full),6.04% [at 11.4 µM] and 0.0692% [at 11.4 µM],–
COC(=O)c1cc(S(=O)(=O)NC2CCN(Cc3ccccc3)CC2)cn1C,-3.37%,–
Cc1ccc(C(=O)Nc2nnc(-c3cccs3)s2)cc1C,–,25.1 µM (active)
Cc1ccccc1C(=O)NCCN=C1NS(=O)(=O)c2ccccc21,-2.36%,–
COc1ccc(S(=O)(=O)N2CCN(C(=O)c3cccs3)CC2)cc1OC,–,3.98 µM (active)
CCC(=NC1CC(C)(C)NC(C)(C)C1)C1=C(O)CC(C)(C)CC1=O,5.65%,–
CNc1ncnc2ccc(-c3cccc(NS(C)(=O)=O)c3)cc12,4.55%,–
CC(C)(C)NCC[C@@H](O)c1cc(C(F)(F)F)nc2c(C(F)(F)F)cccc12,3.93% [at 11.4 µM],–
COc1ccc2[nH]cc(CCNc3ncnc4ccc(-c5ccccc5CN(C)C)cc34)c2c1,14.2%,–
COc1ccc(OC)c(C(=O)CSc2nnc(-c3cccs3)o2)c1,–,31.6 µM (active)
CO/N=C\[C@@H](C)[C@H](OCc1ccccc1)C(C)C,-1.19% [at 11.4 µM],–
CCSc1nc(C)nc2c1oc1ccccc12,-23.1%,–
Cc1ccc(C)c(S(=O)(=O)n2cnc3ccccc32)c1,-2.14%,–
O=c1c2ccccc2oc2nc(C3CCCCC3)n(Cc3ccco3)c(=O)c12,-7.64%,–
COc1ccc(N2CCN(C(c3cc4ccc(C)cc4[nH]c3=O)c3nnnn3C3CCCC3)CC2)cc1 (stereo not given),-0.718%,–
Fc1ccccc1OCCSc1nc2ccccc2o1,5.24%,–
O=C(c1ccco1)N1CCC2(CC1)CCN(c1ncccn1)CC2,–,31.6 µM (active)
Cc1ccc(Nc2cc(=O)n(C3CCCCC3)c(=O)[nH]2)cc1C,0.726%,–
C=CCc1cccc2cc(C(=O)OCC)c(=O)oc12,–,31.6 µM (active)
CCOC(=O)c1c(NC(=O)CCC(=O)NCc2ccco2)sc2c1CCCC2,77.2%,–
Cn1c(=O)c(-c2ccccc2)nc2cnc(N3CCNCC3)nc21,–,25.1 µM (active)
CCOC(=O)CSc1nnc(CNc2ccc(F)cc2)o1,-11.8%,–

Structure (SMILES),"activity change, negative = inhibition",Potency
Cc1cccc(N2CCN(S(=O)(=O)c3ccc4c(c3)c(=O)n(C)c(=O)n4C)CC2C)c1 (stereo not given),1.18%,–
Cc1cc(N2CCCC2)n2nc(C)c(-c3ccccc3)c2n1,1.36%,–
COC(=O)CNS(=O)(=O)c1ccc(Cc2ccc(S(=O)(=O)NCC(=O)OC)cc2)cc1,3.44%,–
Cc1ccn2cc(C(=O)NC3CCN(Cc4ccccc4)CC3)nc2c1,–,31.6 µM (active)
Cc1ccc2cc3cc(C(=O)N4CCCCCC4)oc3nc2c1,–,25.1 µM (active)
O=c1cc(Cn2nnc(-c3ccc(Cl)cc3)n2)nc2sccn12,-10.6%,–
CCN(Cc1cc2cc(C)ccc2[nH]c1=O)S(=O)(=O)c1ccccc1,–,inactive
Cc1cc(C(=O)O)ccc1[N+](=O)[O-],-1.07%,–
CCCCCN(C(=O)NC(=O)Nc1ccccc1C)S(C)(=O)=O,4.95%,–
CN1C(=O)c2ccc(NC(=O)c3c(F)c(F)c(F)c(F)c3F)cc2C1=O,–,12.6 µM (active)
CCC(C)(C)N=C(NC#N)Nc1cccnc1,-14.3%,–
CCOC(=O)c1cc2ccccc2nc1C,0.969%,–
O=C(CC1NCCNC1=O)Nc1ccc(Oc2ccccc2)cc1 (stereo not given),0.426%,–
C=CCSc1nc2ccccc2[nH]1,-0.152%,–
Cc1ccc(S(=O)(=O)N2C3C=CC(C3)C2C(=O)O)cc1 (stereo not given),6.36%,–
O=S(=O)(N1CCOCC1)N1CCN(c2ccccc2F)CC1,0.766%,–
O=C(c1ccccc1)N1CCN(C(=O)N2CCCCC2)CC1,3.89%,–
CN(C)CCSc1nc(N)c2c3c(sc2n1)COC(C)(C)C3,-7.11%,–
O=C(c1csnn1)N1CCC[C@@]2(CCN(Cc3nccs3)C2)C1,7.36%,–
Brc1cc(Br)c(Oc2cc(Br)c(Br)cc2Br)cc1Br,-9.08%,–
c1ccc(CCC2=NCCn3cccc32)cc1,4.34%,–
Cc1ccc(C)c(NS(=O)(=O)c2cc(Br)cnc2N)c1,6.31%,–
COc1ccccc1C(=O)Oc1ccc(N2C(=O)CCC2=O)cc1,-11.2%,–
Cc1cc(C(F)(F)F)nn1-c1nc(-c2ccco2)cc(C(F)(F)F)n1,–,31.6 µM (active)
Brc1cccc(-c2nnc3n2CCC3)c1,0.616%,–
CC(C)(C)[Si](OCC[C@@H]1C[C@@]1(C)[C@@H](NP(=O)(c1ccccc1)c1ccccc1)c1ccccc1)(c1ccccc1)c1ccccc1,-19.1%,–
